High-throughput results as filed in PubChem BioAssay.
This excerpt belongs to a sample that is enriched for hits.
HT1080-NT tox = kills 2HG-producing HT-1080-NT fibrosarcoma cells; HT-1080-NT fibrosarcoma viability, CellTiter-Glo ATP luminescence, 48 h; Potency, µM (series often up to 46.1 µM), for inactives: at the highest dose activity, negative = less viability, usual class: cytotoxic; 360,000 compounds, 1.6% hits; AID 686970;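 further: NT is the 2HG producing partner of a matched IDH1 knockdown line; potency means the concentration at half of the fitted maximal effect; 0% = DMSO-treated cells and -100% = media-only wells without cells; nearly all actives have a fitted effect of over 55% in size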
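HT-1080-NT fibrosarcoma cells (2HG-overproducing), 750 cells/well in RPMI with 5% FBS, dosed after 2 h and incubated 48 h at 37C. CellTiter-Glo luminescence normalized to DMSO and no-cell wells; concentration-response curves fitted and classed.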
IL1B secr inh = inhibitors of inflammasome signaling (IL-1 beta secretion); THP-1 LPS/ATP IL-1B secretion, AlphaLISA, 16 h; active compounds read low; activity change, % at 57.5 µM; 360,000 compounds, 4.7% hits; AID 743279; in the data active means activity change below about -50%; inconclusive means mostly about -30% to -49%
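Secreted IL-1B measured by AlphaLISA bead assay after 16 h compound exposure of THP-1 cells; compounds (final up to 57.5 uM) added 1 h before LPS (250 ng/mL) and ATP (1.25 mM) stimulation; lower signal means less secretion.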
DT40 TDP1 no CPT = qHTS for Inhibitors of human tyrosyl-DNA phosphodiesterase 1 (TDP1): qHTS in cells in absence of CPT; DT40 Tdp1-/- hTDP1 cells, no CPT, ATP luminescence, 48 h; Potency, µM (highest dose often 46.2 µM), for the others: at the top dose activity change, negative = growth inhibition, usual class: inhibitors; 420,000 compounds, 15% hits; AID 686978, 2013; further: potency means the concentration at half of the fitted maximal effect; nearly all actives have a fitted effect of over 55% in size
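Stably hTDP1-transfected Tdp1-null chicken DT40 cells were treated with library compounds minus camptothecin and grown for at least 48 hr at 37 °C, after which cellular ATP was quantified by luminescence.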
DT40 TDP1 CPT = DT40-hTDP1 cell growth loss with CPT; AID 686979; Potency, µM (top dose mostly 46.2 µM), for inactives: at the highest dose activity change, negative = growth inhibition, most hits filed as inhibitors; chicken DT40 Tdp1-/-;hTDP1 cells + 20 nM CPT, ATP luminescence, 48 h; 420,000 compounds, 12% hits; further: potency means the concentration at half of the fitted maximal effect; nearly all actives have a fitted effect of over 55% in size
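Cell growth measured by CellTiter-Glo luminescence after a minimum 48 h, 37 C compound exposure with 20 nM CPT in Tdp1-knockout DT40 cells stably expressing hTDP1, seeded 400/well; qHTS titration format.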
12-LOX inh = inhibitors of human 12S-lipoxygenase ALOX12; P18054; Potency, µM (series often up to 108 µM), inactives show at the top dose activity change, negative = inhibition, usual class: inhibitors; 580,000 compounds, 1.1% hits; purified 12hLO, xylenol orange hydroperoxide absorbance; further: potency means the concentration at half of the fitted maximal effect
Target sequence (P18054 whole entry, looked up): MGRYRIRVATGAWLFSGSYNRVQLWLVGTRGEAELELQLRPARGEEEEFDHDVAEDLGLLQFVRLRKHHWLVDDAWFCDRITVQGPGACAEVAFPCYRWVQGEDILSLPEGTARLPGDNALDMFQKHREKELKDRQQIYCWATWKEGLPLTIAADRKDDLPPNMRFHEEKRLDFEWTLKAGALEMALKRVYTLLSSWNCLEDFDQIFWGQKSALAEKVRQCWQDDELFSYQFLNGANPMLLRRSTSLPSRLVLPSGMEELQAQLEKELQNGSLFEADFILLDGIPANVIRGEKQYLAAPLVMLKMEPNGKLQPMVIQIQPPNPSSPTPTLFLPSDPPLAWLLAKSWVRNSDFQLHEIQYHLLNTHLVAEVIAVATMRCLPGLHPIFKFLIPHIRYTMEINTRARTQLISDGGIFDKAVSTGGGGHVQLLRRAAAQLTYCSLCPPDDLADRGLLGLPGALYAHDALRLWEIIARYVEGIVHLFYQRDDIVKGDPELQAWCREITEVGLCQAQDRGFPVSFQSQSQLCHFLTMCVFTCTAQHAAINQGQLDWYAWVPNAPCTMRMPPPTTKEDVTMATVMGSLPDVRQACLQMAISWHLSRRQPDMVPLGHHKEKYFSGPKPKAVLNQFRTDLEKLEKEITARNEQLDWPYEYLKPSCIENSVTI
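Purified human 12hLO at 150 nM in 25 mM Hepes, 0.01% Triton X-100, pH 7.0, preincubated 15 min at room temperature with compound. Reaction started with 40 uM arachidonic acid, 30 min at room temperature. Hydroperoxide measured by Fe-xylenol orange, 573/405 nm absorbance ratio.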
HT1080 IDH1KD tx = toxicity to HT-1080 IDH1 knockdown cells (counter line). 360,000 compounds, 2% hits. Potency, µM (highest dose often 46.1 µM), inactives show at the highest dose activity, negative = toxicity, usual class: cytotoxic. HT-1080 IDH1 knockdown viability, ATP luminescence, 48 h;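 further: potency means the concentration at half of the fitted maximal effect; 0% = DMSO wells and -100% = cell-free medium wells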
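HT-1080-IDH1KD cells (IDH1 knocked down), 750/well in RPMI with 5% FBS, treated with compound 48 h at 37 degrees C. Viability by CellTiter-Glo luminescence, normalised to DMSO and no-cell wells; concentration-response curves classed.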
The depositor's hits bear a star; ? = inconclusive; · = not tested or not shown; [ ] = dose if it differs, or a comment. Unless noted, the call rests on the fitted dose curve; in most records, active means well fitted curve in the direction sought with a large enough effect; inconclusive means small, poorly fitted or top-dose-only effect, or another doubt; inactive means no such curve, though single readings can be large; an effect the other way counts as inactive or inconclusive. Unless noted, on the % scale 0 is the no-effect control and ±100 the full control effect.

SMILES | HT1080-NT tox | IL1B secr inh | DT40 TDP1 no CPT | DT40 TDP1 CPT | 12-LOX inh | HT1080 IDH1KD tx
O=S(=O)(Nc1cc(Cl)ccc1N1CCCCC1)c1cccs1 | 0% | -11 | -30% | -23% | 0% | -9%
Cc1ccccc1-c1noc(CSc2nnc(Cc3ccccc3)n2-c2ccc(F)cc2)n1 | · | · | 9.2µM* | ? | -9% | ·
O=C(/C=C/c1ccc(-c2ccc(Cl)c(Cl)c2)o1)c1ccc(Br)cc1 | · | · | · | · | 13µM* | ·
COc1ccc(C[C@H](NC(=O)C2=C[C@@H](NC(=O)CS(=O)(=O)c3ccccc3)[C@@H](O)[C@H](O)C2)C(N)=O)cc1 | · | · | · | · | 3% | ·
O=C(/C=C/c1ccc(Cl)c([N+](=O)[O-])c1)Nc1ccc(NC(=O)c2ccco2)cc1 | 11% | -4 | 0% | 1% | ? | 11%
CSc1ccccc1C(=O)Nc1c(C)cc(C)cc1Cl | · | · | · | · | -1% | ·
COc1ccc(C(=O)N2CCC3(CC2)NC(=O)N(Cc2ccccc2)C3=O)c(OC)c1 | · | · | · | · | -1% | ·
O=C(CSc1nnc(Cc2cccs2)n1C1CCCCC1)N1CCCCCC1 | · | · | · | · | 9% | ·
CCOC(=O)C1=CC[C@@H](c2ccc(OC)cc2)N(S(=O)(=O)c2ccc(C)cc2)[C@H]1CC | -5% | -7 | 18µM* | 15µM* | -11% | ?
O=C1ON=C(c2ccccc2)/C1=C/c1cccnc1 | -10% | -1 | -5% | -15% | -3% | -3%
CC(=O)O[C@]1(C(C)=O)CC[C@H]2[C@@H]3C=C(C)C4=CC(=O)CC[C@]4(C)[C@@H]3CC[C@@]21C | · | · | · | · | 34%[57.4 µM] | ·
Cc1ccc([C@@H]2C3COCC=C3C(C#N)=C(N)C2(C#N)C#N)o1 (stereo partly drawn) | 1% | 36 | ? | ? | -26% | -3%
O=C(Nc1sc2c(c1C(=O)N1CCCCC1)CCCC2)c1ccccc1Cl | · | · | ? | ? | -34% | ·
COc1cc(C(c2nnnn2C(C)(C)C)N2CCN(c3nc4ccccc4s3)CC2)ccc1O (stereo not drawn) | 8% | 7 | 12µM* | 15µM* | 0% | 14%
O=S(=O)(Cc1ccccc1)Cc1cc(Cl)c2c(c1)OCO2 | · | · | · | · | 0% | ·
Cc1ccc(NC(=O)CSc2nc(-c3ccc(C(C)(C)C)cc3)nc3cc(=O)[nH]n23)cc1C | · | · | ? | ? | -6% | ·
CCSc1ncc(Cl)c(C(=O)Nc2cccc(Cl)c2)n1 | · | · | ? | 10µM* | -2% | ·
CCCc1c(C)nc2ccc(C)cc2c1SCCC(=O)O | · | · | · | · | -5% | ·
Cc1ccc(Cn2c(C3CCCN3c3nc(-c4ccc(F)cc4)cs3)nc3cc(C(F)(F)F)ccc32)cc1 (stereo not drawn) | 0% | 24 | 21µM* | 18µM* | -13% | -6%
CC(=O)Nc1ccc(C(=O)N2CCc3cc4c(cc3C2C)OCCCO4)cc1 (stereo not drawn) | -5% | 11 | 18µM* | ? | -6% | -12%
O=C(NCc1ccccn1)C1CC(c2ccc(F)cc2)=NO1 (stereo not drawn) | 7% | 8 | -5% | -13% | -12% | 9%
O=C(Nc1cccc(C(F)(F)F)c1)N[C@H]1CO[C@H]2[C@@H]1OC[C@@H]2n1nnnc1-c1ccc2c(c1)OCO2 | · | · | · | · | 17% | ·
CC(CNC(=O)c1cc2cc(S(=O)(=O)N3CCCCC3)ccc2n1C)c1ccccc1 (stereo not drawn) | · | · | 12µM* | 3.3µM* | -11% | ·
CCCc1ccc(S(=O)(=O)N2CCN(C(C)C(=O)NC3CCCC3)CC2)cc1 (stereo not drawn) | 10% | 7 | ? | -30% | -5% | -5%
Cc1ccc(-c2csc(N3CCN(CCCn4c(-c5ccncc5)nc5ccccc54)CC3)n2)cc1 | ? | 3 | 3.7µM* | 5.8µM* | 0% | ?
SMILES | HT1080-NT tox | IL1B secr inh | DT40 TDP1 no CPT | DT40 TDP1 CPT | 12-LOX inh | HT1080 IDH1KD tx
CC1=NN(C(=O)c2ccc(Cn3nc(C)c(Br)c3C)cc2)C(O)(C(F)(F)F)C1 (stereo not drawn) | -3% | 65 | 0.58µM* | 0.82µM* | 26% | -6%
O=C(Nc1ccc(OC(F)(F)F)cc1)c1cc(S(=O)(=O)N2CCCCC2)ccc1N1CCOCC1 | -15% | -14 | ? | ? | -1% | -11%
Cc1ccc2[nH]c3c(=O)n(CC(=O)N(CCN(C)C)Cc4ccccc4)ncc3c2c1 | · | · | 23µM* | ? | ? | ·
COC(=O)CCC(=O)OC1(C)C(=O)C2=CN(Cc3ccc(OC)cc3)C(c3ccc(OC)cc3)=CC2=C(Br)C1=O (stereo not drawn) | 5% | 0 | ? | ? | ? | -5%
Cc1ccc(C2(CCNCc3ccc(N(C)C)cc3)CCOC(C(C)C)C2)cc1 (stereo not drawn) | 23µM* | -97* | -109% | ? | ? | 18µM*
CC(C)CCN1C(Nc2ccccc2)=NC[C@@H]1CC(C)C | -5% | -7 | ? | 15µM* | 1% | 5%
N#CCC(=O)N/N=C/c1cccc(Oc2ccccc2)c1 | -13% | 16 | -12% | 0% | -1% | -16%
Cc1cccc(C(O)c2cnc(C)n2Cc2ccccc2)c1 (stereo not drawn) | -2% | 19 | 18µM* | ? | 4% | -21%
C/C(=N\NC(=O)c1ccccc1NC(=O)c1ccc(Cl)cc1)c1ccncc1 | 0.52µM* | 35 | 1.2µM* | 0.92µM* | 7% | 1.3µM*
Cc1ccc(S(=O)(=O)N2[C@@H](c3ccc(Br)cc3)C(C(=O)O)=CC[C@H]2c2ccc(C(C)C)cc2)cc1 | -12% | 14 | ? | ? | 35µM* | -19%
Cc1ccc(Cl)cc1N1CCN(C(=O)c2ccc(CS(=O)(=O)c3ccccc3C)o2)CC1 | · | · | 18µM* | ? | -15% | ·
COc1ccc(Cc2nnc(SC(C)c3nc4ccccc4c(=O)[nH]3)o2)cc1 (stereo not drawn) | · | · | · | · | -12% | ·
OC(C#CCN1CCCC1)(c1ccccc1)c1ccccc1 | 2% | 0 | ? | -6% | ? | 4%
COc1ccc(NC(=O)CN2CCN(C(C)=O)CC2)cc1S(=O)(=O)N1CCOCC1 | 4% | 34 | 2% | 1% | -36% | 17%
COc1ccc(N=CC2=C(O)c3ccccc3C2=O)c(OC)c1 | ? | -13 | 18µM* | ? | 47% | -30%
CC[C@@]1(c2cccc(C)c2)C(=O)N(C(=O)OC)N1C(=O)OC | 9% | -88* | 18µM* | 18µM* | 7% | 11%
CN1C(=O)C2(CCN(C(=O)C3(c4ccccc4)CC3)CC2)c2ccccc21 | · | · | · | · | 34% | ·
Clc1ccc(CNc2ccc3nnc(-c4ccccc4)n3n2)cc1 | -4% | -7 | 4.1µM* | 2.1µM* | ? | 7%
CC(C)n1cc(CN2CCC(C(=O)Nc3cccc(-c4cccc(Cl)c4)c3)CC2)cn1 | 18µM* | -25 | ? | ? | ? | ?
